# Reference: PubChem BioAssay (EPA / NIEHS)
# Inconclusive results are not listed. More than one record can exist for a structure, and the calls need not agree. Active and inactive are the calls of the source. The calls were made as follows, unless noted: active = hit-call score of the fitted dose curve at least 0.9, where 1 is the maximum; inactive = score below 0.9.
# Assays:
# [1] = read-out: Vascular cell adhesion molecule 1 (VCAM1), VCAM1 (gene 7412); experiment: BSK_MyoF_VCAM1: BioMAP Diversity Plus: MyoF Assay for Vascular cell adhesion molecule 1 (VCAM1) Biomarker Activity (AID 2284231); conditions: primary human lung fibroblasts
# Method in brief: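 Primary human lung fibroblasts were dosed with test chemical for 24 h, then cell-surface VCAM-1 was measured by ELISA. Activity was fitted in the positive direction against DMSO as negative control and baseline.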
# [2] = read-out: Collagen I, COL1A1 (gene 1277); experiment: BSK_MyoF_CollagenI: BioMAP Diversity Plus: MyoF Assay for Collagen I Biomarker Activity (AID 2284238); conditions: primary human lung fibroblasts
# Method in brief: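 Human lung fibroblasts were exposed to test chemical for 24 h, then Collagen I was quantified by ELISA. Activity was fitted in the increasing direction against DMSO as the negative control and baseline.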
# [3] = read-out: Collagen III, COL3A1 (gene 1281); experiment: BSK_MyoF_CollagenIII: BioMAP Diversity Plus: MyoF Assay for Collagen III Biomarker Activity (AID 2284239); conditions: primary human lung fibroblasts
# Method in brief: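 Human lung fibroblasts were dosed with chemicals and, 24 hours later, collagen III was measured by ELISA. Activity was fitted in the positive direction against the DMSO negative-control baseline.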
# [4] = CCTE_Mundy_HCI_hNP1_Casp3_7: CCTE's Caspase-Glo 3/7 Assay in human neuroprogenitor cells for Apoptosis, Mundy Lab (AID 2284240)
# Method in brief: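 Luminescent caspase-3/7 readout, 26.5 h post-dose, in human neural progenitor cells from WA09 embryonic stem cells. Cells grew 40–44 h at 37 °C, 5% CO2 before chemical addition. Activity analysed as signal increase over DMSO baseline.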
# [5] = UKN2_HCS_IMR90_cell_viability: Viability Assessment in the University of Konstanz (UKN) Leist Lab Neural Crest Cell Migration Assay in human induced IMR90 Pluripotent Stem Cells (UKN2) (AID 2284233);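 also: cells exposed to compound for 24 h after a 24 h migration phase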
# Method in brief: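 Viability read as calcein-AM fluorescence by high-content imaging, Hoechst co-stain, 30 min. Human iPSC (IMR90) neural crest cells had migrated 24 h into stopper-defined gaps before 24 h chemical exposure. Fitted bidirectionally relative to DMSO.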
# [6] = CCTE_Mundy_HCI_Cortical_NOG_NeuronCount: CCTE's Neurite Outgrowth Assay in rat cortical cells for Neuron Count, Mundy Lab (AID 2284236; active = hit-call score of the fitted dose curve at least 0.9, where 1 is the maximum;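 also: neurons counted by imaging betaIII-tubulin and Hoechst stained cortical cells; cells exposed to compound for about 48 hours before fixation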)
# Method in brief: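 Read-out: neuron number by high-content imaging of betaIII-tubulin (Alexa Fluor-488) and Hoechst-labelled rat primary cortical cells.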
# [7] = CCTE_Mundy_HCI_Cortical_NOG_BPCount: CCTE's Neurite Outgrowth Assay in rat cortical cells for Branch Point Count, Mundy Lab (AID 2284237)
# Procedure: CCTE_Mundy_HCI_Cortical_NOG is a multiplexed, cell-based-readout assay that uses rat primary cortical cells with measurements taken at 50.33 hours after chemical dosing in a microplate: 96-well plate.CCTE_Mundy_HCI_Cortical_NOG_BPCount is one of four components of the CCTE_Mundy_HCI_Cortical_NOG assay. It measures neurite outgrowth related to the number of branch points using High Content Imaging of fluorescently labelled markers.[…] Using a type of morphology reporter, loss -of-signal activity can be used to understand developmental effects.
# Exposure starts 2 hours post-plating by adding 10 ul of the working solution to 90 ul of media in the wells for a 1/10 dilution. Forty-eight hours after chemical treatment cells are fixed by direct addition of 100 ul of warm (37C) Dulbecco's phosphate buffered saline (DPBS) fixative solution containing 8% paraformaldehyde, 8% sucrose, and 0.1% of 3 mg/ml Hoechst 33342 into each well. Primary antibodies are prepared by dilution in Immunocytochemical Staining Buffer (ISB), 10X Dulbecco's PBS, 0.1% Saponin, 5% Bovine Serum Albumin, 0.5% NaN3 (Sodium Azide) and betaIII-tubulin (rabbit anti-betaIII-tubulin, 1:800) followed by Alexa Fluor-488 secondary (1:500) to label neuronal cell bodies and neurites. A Cellomics ArrayScan VTi HCS Reader is used for automated image acquisition and analysis of neurite outgrowth.
# [8] = CCTE_Mundy_HCI_Cortical_Synap_Neur_Matur_NeuronCount: CCTE's Synaptogenesis and Neurite Maturation Assay in rat cortical cells for Neuron Count, Mundy Lab (AID 2284242; active = hit-call score of the fitted dose curve at least 0.9, where 1 is the maximum)
# Method in brief: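 Measured at DIV 12: fluorescently labelled neurons (Hoechst nuclei, MAP2) in rat primary cortical cultures, counted by high-content imaging. AraC suppressed glia from DIV 5; DMSO served as negative control.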
compound,measurement,setting,value
C=C(C)C(=O)OCC(F)(F)C(F)(F)C(F)(F)C(F)(F)C(F)(F)C(F)(F)C(F)(F)F,outcome,[1],inactive
same,outcome,[2],inactive
same,outcome,[3],inactive
CCCCNc1ccccc1,outcome,[1],inactive
same,outcome,[2],inactive
same,outcome,[3],inactive
Oc1ccc(Nc2ccccc2)cc1,outcome,[1],inactive
same,outcome,[2],inactive
same,AC50,[3],16.2 µM (active)
O[Si](c1ccccc1)(c1ccccc1)c1ccccc1,outcome,[1],inactive
same,AC50,[2],31.3 µM (active)
same,AC50,[3],31.5 µM (active)
C=CC(F)(F)C(F)(F)C(F)(F)C(F)(F)C(F)(F)C(F)(F)C(F)(F)C(F)(F)C=C,outcome,[1],inactive
same,outcome,[2],inactive
same,outcome,[3],inactive
COC(=O)CCC(F)(F)C(F)(F)C(F)(F)C(F)(F)F,outcome,[1],inactive
same,outcome,[2],inactive
same,outcome,[3],inactive
NC(=O)C(F)(F)C(F)(F)C(F)(F)C(F)(F)F,outcome,[1],inactive
same,outcome,[2],inactive
same,outcome,[3],inactive
CCCCCCCOC(=O)c1ccccc1C(=O)OCCCCCCC,outcome,[1],inactive
same,outcome,[2],inactive
same,outcome,[3],inactive
CCCCCCC(C)OC(=O)CCCCC(=O)OC(C)CCCCCC (stereo unspecified),outcome,[1],inactive
same,outcome,[2],inactive
same,outcome,[3],inactive
FC(F)(F)C(F)(F)CNCC(F)(F)C(F)(F)F,outcome,[1],inactive
same,outcome,[2],inactive
same,outcome,[3],inactive
O=C(O)C(F)(OC(F)(F)C(F)(OC(F)(F)C(F)(OC(F)(F)C(F)(F)C(F)(F)F)C(F)(F)F)C(F)(F)F)C(F)(F)F (stereo unspecified),outcome,[1],inactive
same,outcome,[2],inactive
same,outcome,[3],inactive
FC(F)(F)C(F)(F)C(F)(F)C(F)(F)C(F)(F)C(F)(F)C(F)(F)Br,outcome,[1],inactive
same,outcome,[2],inactive
same,outcome,[3],inactive
CCCCCCCCCCCCCCCC[N+](C)(C)Cc1ccccc1,AC50,[1],2.1 µM (active)
same,AC50,[2],0.987 µM (active)
same,AC50,[3],1.73 µM (active)
CCCCCCCCC(F)(F)C(F)(F)C(F)(F)C(F)(F)C(F)(F)C(F)(F)F,outcome,[1],inactive
same,outcome,[2],inactive
same,outcome,[3],inactive
OCC(F)(F)C(F)(F)C(F)(F)C(F)(F)C(F)(F)C(F)(F)F,outcome,[1],inactive
same,outcome,[2],inactive
same,outcome,[3],inactive
FC(F)(F)C(F)(F)C(F)(F)C(F)(F)C(F)(F)C(F)(F)C(F)(F)C(F)(F)CCS,AC50,[1],6.22 µM (active)
same,outcome,[1],inactive
same,outcome,[2],inactive
same,outcome,[3],inactive
same,outcome,[4],inactive
OCCCC(F)(F)C(F)(F)C(F)(F)F,outcome,[1],inactive
same,outcome,[2],inactive
same,outcome,[3],inactive
CC(CCl)OP(=O)(OC(C)CCl)OC(C)CCl (stereo unspecified),outcome,[1],inactive
same,outcome,[5],inactive
same,outcome,[6],inactive
same,outcome,[7],inactive
same,outcome,[2],inactive
same,outcome,[3],inactive
same,outcome,[4],inactive
same,outcome,[8],inactive
